About 1,400 (4.5%) of roughly 31,000 sequences were called active.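 The calls were made as follows: active = median seed-adjusted z-score above 1 or below -1; inactive = the rest.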 The sample as a whole holds a higher share of actives than the screen did.

A short description of the test: Novel Modifiers of Survival Motor Neuron (SMN) Protein: Gene Identification via Genome-wide siRNA Screen. As to conditions: HEK293T SMN2-luciferase reporter, siRNA knockdown, 72 h; actives lie on both sides. The text has this: Spinal muscular atrophy (SMA) is the most common neuromuscular autosomal recessive disorder and one of the leading genetic causes of infant death. SMA results from mutations inducing loss of function or deletion in the survival of motor neuron-1 gene (SMN1), leading to deficiency of the survival motor neuron (SMN) protein. Although a second nearly identical gene, SMN2, is retained in humans, its expression primarily produces an aberrantly spliced isoform that is largely unstable and quickly degraded. We performed a genome-wide RNAi screen using a cell-based reporter assay to identify genes and pathways that modulate SMN protein stability. The screen identified over 200 genes that led to the greatest increase or decrease in luciferase expression.
Using HEK293T cells stably expressing a luciferase reporter that combines the promoter and splicing based cassettes in tandem with the major portion of the native SMN2 cDNA with luciferase, we performed a genome-wide RNAi screen to identify modulators of SMN protein levels. Luciferase is expressed when full-length SMN protein is generated with luminescence signal proportional to SMN protein levels. Our luciferase-based reporter assay was used to screen Ambion Silencer Select Human Druggable Genome siRNA library (10418 genes, 3 unique siRNAs per gene) using lipid-based reverse transfection.
Briefly, 1 pmol of each siRNA was spotted to a well of a 384-well plate (Corning, Corning, NY) and 20 microL of serum-free DMEM containing […] of Lipofectamine RNAiMax (Life Technologies, Carlsbad, CA) was then added to each well. Transfected cells were maintained at 37 degrees C in 5% CO2 for 72 hours, 20 microL of ONE-Glo Reagent (Promega) was added to wells for luciferase quantification. Raw luminescence reads were normalized to Ambion(R) Silencer(R) Negative Control #2 siRNA, then log10 transformed. A robust statistical measure of median absolute deviation (MAD) to standardize siRNA activities from each screen. Common Seed Analysis was used to help prioritize clean hits as opposed to those appearing to arise from seed based off-target effects. Candidate modulators were defined as the genes having a MAD score greater than 1.0 or less than -1.0.
A general note: Reporter assays use an easily measured gene product as a stand-in for the process of interest.
On to CAUCUACUGUCAUUAACCATT against ITIH5, for which the median seed-adjusted z-score was -0.289 (inactive).

Turning to UCCCUUACAUGUCACCAAATT against ZMIZ2, the median seed-adjusted z-score is -0.27 (inactive).

CCAGUCGCGUAAGACAACATT against PYDC1: the median seed-adjusted z-score is -1.44 (active).

CAAAGGACCCAAUAGAAUUTT against GUCY2F: the median seed-adjusted z-score was 0.188 (inactive).

As for CCCAAGAACUGCUACGUCATT against SMPD2, the median seed-adjusted z-score is -0.406 (inactive).

Take GCAGACCACCUGAAUAUGATT against TRO: the median seed-adjusted z-score was 2.04 (active).

Consider CAGUCUUUAUGCAAUGGAATT against TYR, for which the median seed-adjusted z-score is 0.131 (inactive).

In the case of CGUGGAAGAUUUUCACAGATT against ZNF174, the median seed-adjusted z-score was 0.035 (inactive).

Take UGUUGUACCUCUAAUGUCATT against GPR172B: the median seed-adjusted z-score is 0.184 (inactive).

For GCGAGAAUCUGUUAGUAAATT against PANK3, the median seed-adjusted z-score was -0.185 (inactive).

CAUAGUCACAUGAUUAAUATT against POSTN: the median seed-adjusted z-score was -0.45 (inactive).

Take GCACCAUCGUCCUUGAACATT against DUOX1: the median seed-adjusted z-score is -1.09 (active).

On to GGCUAUCAUCUACACCCGATT against UGCG, for which the median seed-adjusted z-score was 0.492 (inactive).

Regarding AGUGGGUGCUGAACCAUGATT against FES, the median seed-adjusted z-score is 0.402 (inactive).

As for AAACAUUAUUUACCAUUCATT against ZNF439, the median seed-adjusted z-score was -0.26 (inactive).

Turning to GGAGCGGUUCAGAUCAAUATT against RAB39, the median seed-adjusted z-score is -0.408 (inactive).

Consider GAACUUGACCAUUAUAUCATT against PHKA2, for which the median seed-adjusted z-score was 0.304 (inactive).

GAGCGAGUUUUACCUGAUATT against ABCA10: the median seed-adjusted z-score was -0.104 (inactive).

With GCACUGGAGAAGUAUGUGATT against ALOX12B, the median seed-adjusted z-score is 0.0071 (inactive).

As for ACAGAAUAAUGUACAAGAATT against POLR2K, the median seed-adjusted z-score is -3.72 (active).

Consider CACCGUCUGAGAUAAUAGATT against LST-3TM12, for which the median seed-adjusted z-score was -0.109 (inactive).

GGAUAUCGCACUUCACUCATT against ELL: the median seed-adjusted z-score was -0.497 (inactive).

As for CUAAGAAUCUGCUUAGUAATT against CLDN5, the median seed-adjusted z-score was 0 (inactive).

Take GCACAGAUAUCCUCGUGUATT against ARL11: the median seed-adjusted z-score is 1 (active).

With UCAUGUAUGUGGGAGCCAATT against SNCG, the median seed-adjusted z-score was -0.169 (inactive).

For GGAAACCAGUGGAUAUUAATT against F11, the median seed-adjusted z-score was -0.0319 (inactive).

Take AGAUGGAGUUUGAUCCUAATT against POLR2G: the median seed-adjusted z-score is -4.19 (active).

Consider GCACCAUUACUAUAGAGGATT against PTH2R, for which the median seed-adjusted z-score is -0.492 (inactive).

As to CGGGUACUGCUACACCUUUTT against SLC22A8, the median seed-adjusted z-score is 0.175 (inactive).

As to CCAUUGCAAUCAACACCAATT against ALOX5, the median seed-adjusted z-score was -0.201 (inactive).

Regarding CAUUUUAGAUGGGCACAAUTT against GOSR2, the median seed-adjusted z-score is -1.25 (active).

On to GUUGCAAACUUAUCGAGGATT against CCT2, for which the median seed-adjusted z-score is -0.0508 (inactive).

Consider CGGUCUACAGCAUCGAGUATT against IL22RA1, for which the median seed-adjusted z-score was -1.14 (active).

For UGAUCAUUGUCCCUACAGATT against SERPINA3, the median seed-adjusted z-score was 0.125 (inactive).

On to GCACUAAUCUGCAAACUGUTT against SPTB, for which the median seed-adjusted z-score is 0.153 (inactive).

In the case of CCAUGUUAGAAGCCCGGAATT against ZNF385D, the median seed-adjusted z-score is -0.338 (inactive).

Take GGAGUUAAGAAUAUUAUGATT against VAMP8: the median seed-adjusted z-score is -0.184 (inactive).

Take CUAAAGGUCUUGUUACAUUTT against ASNS: the median seed-adjusted z-score was -1.1 (active).

On to CCAGCAAUGAGAAAAAUCUTT against HOXA2, for which the median seed-adjusted z-score is 0.335 (inactive).

For ACAUCGUAGUGGGACGAAUTT against EXOSC2, the median seed-adjusted z-score was -0.0798 (inactive).

GCAUAUGGUUCUGAAGAUATT against GTF2E1: the median seed-adjusted z-score is 1.76 (active).

With CCAUUGUAGUCUCUCCUCUTT against RECQL5, the median seed-adjusted z-score was 0 (inactive).

Regarding GAACAUCGUUAUAAGUUGATT against CNTN3, the median seed-adjusted z-score is 0.732 (inactive).

On to GGGCUGUGAUCUUGUCGAATT against AGMAT, for which the median seed-adjusted z-score was -0.0269 (inactive).

As for GAACAGAUGUUUGAGACUUTT against GUCA1A, the median seed-adjusted z-score was 0.101 (inactive).

For GGCAAGUGCUUCACUCAAATT against ZNF665, the median seed-adjusted z-score is 1.13 (active).

With CCACGUCUAAAGUCCGAAATT against KIF3C, the median seed-adjusted z-score is 0.0126 (inactive).

Regarding GAAAGACAGAUCAAGAUUUTT against HOXB7, the median seed-adjusted z-score is -0.153 (inactive).

For GCUGAGGACUUUAAUAUCUTT against GPR175, the median seed-adjusted z-score was 0.245 (inactive).

On to GGAGUGCACGAGACAUUCATT against FAH, for which the median seed-adjusted z-score is -0.0836 (inactive).

On to GCAAUUGUCUGAUUAAUCATT against MB, for which the median seed-adjusted z-score was 0.504 (inactive).

Take CGCUUCAAGAGGUUCGGAATT against MLPH: the median seed-adjusted z-score was -1.2 (active).

In the case of GAACUUUUGGGACCAAAUATT against NME5, the median seed-adjusted z-score was 0.393 (inactive).

Consider GCCCGACUCUCUAAUGGAATT against PRKD3, for which the median seed-adjusted z-score is -0.906 (inactive).

On to GAAUGUUAGUAGACGGGUUTT against IKZF5, for which the median seed-adjusted z-score is 0.399 (inactive).

The values are drawn from PubChem BioAssay AID1347426 (Functional Genomics Laboratory (NCATS/FGL), 2020).
